Source: PubChem BioAssay (National Center for Advancing Translational Sciences (NCATS))
The list is not random: actives were taken first. Their share in the collection is about 7.4%.
NPC1 prom act: NPC1 promoter activation; actives 2.4% (n = 320,000); Potency, µM (doses to about 9.22 µM), without a hit: at the top dose activation, most hits filed as activators; Huh7 NPC1 promoter luciferase reporter, 24 h; note: % of control where 0% means no effect; nearly all actives have a fitted effect of over 60% in size
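Luciferase expression driven by the NPC1 promoter was measured in stably transfected Huh7 cells after a 24 h compound incubation, using a luciferase reagent and a luminescence read.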
p53 reactivation: re-activators of mutant p53; AID 504706; Potency, µM (highest dose often 92.2 µM), for inactives: at the highest dose activity change, positive = activation, actives largely listed as activators; actives 0.063% (n = 320,000); H1299 p53-A138V BP100-luciferase reporter, luminescence, 24 h; note: % of control where 0% means no effect; nearly all actives have a fitted effect of over 45% in size
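H1299 (p53-null), stable ts p53-A138V + BP100-Luc; 1000 cells/well, Opti-MEM/10% FBS; cpd 4 pt, 1:5; 24 h, 37 deg C, 5% CO2; detection reagent 10 min RT; luminescence.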
ELG1 genotoxic: inducers of genotoxicity in HEK293T ELG1-luciferase cells. Potency, µM (titrated, usually from 46 µM), without a hit: top-dose activity change, positive = activation, most hits filed as activators. actives 1.3% (n = 330,000). HEK293T ELG1-luciferase reporter, luminescence, 16 h; note: % of control where 0% means no effect; nearly all actives have a fitted effect of over 60% in size
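Luminescence read-out: rising ELG1-luciferase signal, reflecting elevated ELG1 protein under genetic stress, flags genotoxic compounds. Cells were treated for 16 hr at 37 °C before ONE-Glo detection.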
FLuc modulator: inhibits or activates purified firefly luciferase, miR-21 counter-screen; P08659; purified FLuc, Km substrates, luminescence inhibition; Potency, µM (doses to about 57.5 µM), without a hit: at the highest dose activity change, negative = inhibition, usual class: inhibitors; actives 6.9% (n = 360,000);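 note: plate controls were vehicle for no effect and reference inhibitor for full effect; nearly all actives have a fitted effect of over 55% in size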
Target sequence (P08659 whole entry, looked up): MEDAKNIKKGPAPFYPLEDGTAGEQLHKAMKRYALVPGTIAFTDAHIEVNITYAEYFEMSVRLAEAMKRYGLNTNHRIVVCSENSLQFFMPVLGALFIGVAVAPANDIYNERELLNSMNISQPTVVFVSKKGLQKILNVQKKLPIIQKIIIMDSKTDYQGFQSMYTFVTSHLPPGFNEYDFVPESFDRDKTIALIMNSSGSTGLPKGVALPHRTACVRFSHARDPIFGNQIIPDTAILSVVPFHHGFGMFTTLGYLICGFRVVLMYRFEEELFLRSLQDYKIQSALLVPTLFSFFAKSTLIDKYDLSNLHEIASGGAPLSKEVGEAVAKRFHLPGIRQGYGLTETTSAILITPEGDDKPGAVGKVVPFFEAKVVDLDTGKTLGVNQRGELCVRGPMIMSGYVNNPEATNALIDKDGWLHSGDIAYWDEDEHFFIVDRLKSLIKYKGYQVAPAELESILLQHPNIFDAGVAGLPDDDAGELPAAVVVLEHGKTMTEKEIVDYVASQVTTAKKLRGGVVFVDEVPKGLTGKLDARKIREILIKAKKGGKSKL
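Purified P. pyralis luciferase (10nM final) with 10uM D-luciferin and 10uM ATP (Km levels) in 50mM Tris acetate pH 7.5, 10mM Mg acetate, 0.01% Tween-20, 0.05% BSA; qHTS 6-point titration, ~60 µM downward; luminescence read.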
SMN2 splice up: enhancers of SMN2 splice variant expression | HEK293 SMN2-luciferase splicing reporter, luminescence, 30-36 h | Potency, µM (top dose mostly 46.1 µM), for inactives: top-dose activity change, positive = activation, usual class: activators | actives 2.8% (n = 210,000) | AID 1458; note: % of control where 0% means no effect; nearly all actives have a fitted effect of over 55% in size
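HEK293 cells carry an SMN2 minigene-luciferase reporter in which exon 7 inclusion puts luciferase in frame. Cells were seeded at 2000 cells/well, attached for 10-12 hours, then exposed to compounds for 30-36 hours at 37C before ONE-Glo luminescence.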
Rab9 prom act: Rab9 promoter activation; Huh7 Rab9 promoter-luciferase reporter, luminescence, 24 h; Potency, µM (top dose mostly 9.22 µM), without a hit: at the top dose activation, negative = inhibition, usual class: activators; actives 2.8% (n = 320,000); AID 485297; note: % of control where 0% means no effect; nearly all actives have a fitted effect of over 60% in size
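Measured in stably transfected Huh7 cells bearing a Rab9 promoter–luciferase construct: 24 h compound treatment at 37 °C, followed by luminescence detection.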
* marks the source's active call; other numbers are inactive results; ? = inconclusive; . = not tested or not shown; [ ] = dose if it differs, or a comment. Calls come from the whole dose curve; as a rule, active = well fitted curve in the direction sought with a large enough effect; inconclusive = small, poorly fitted or top-dose-only effect, or another doubt; inactive = no such curve, though single readings can be large; an effect the other way counts as inactive or inconclusive. Potency is the fitted concentration of half-maximal effect.

SMILES | NPC1 prom act | p53 reactivation | ELG1 genotoxic | FLuc modulator | SMN2 splice up | Rab9 prom act
CCOc1cc(C(=O)NC(=S)Nc2cccnc2)cc(OCC)c1OCC | 3.5% | -1.6% | -3.5% | ? | -8.0% | -5.9%
Cc1ccc(C(=O)N/N=c2\sc3ccccc3n2C)cc1 | 20.3% | 5.9% | -0.3% | 21.3µM* | 9.2% | 13.0%
Cc1cc(=O)[nH]c(S/C=C/c2ccccc2)n1 | 3.55µM* | ? | 20.6µM* | 5.36µM* | 11.2µM* | ?
Brc1ccc(-c2csc(N3CCCCCC3)n2)cc1 | -8.0% | ? | 6.5% | 8.49µM* | . | -15.4%
O=c1oc(-c2ccccc2F)nc2scc(-c3ccccc3)c12 | 17.6% | ? | ? | 4.78µM* | . | ?
Cc1ccc(NC(=O)OCc2cccs2)cc1 | 1.58µM* | ? | 2.91µM* | 5.36µM* | . | 1.12µM*
O=C(NC1CCCN(Cc2ccccc2F)C1)C1CCC1 (stereo not given) | -4.0% | -4.4% | 1.0% | -2.2% | . | -2.6%
COc1ccccc1CNC(=O)CN1C(=O)CCn2nc(-c3ccccc3)cc21 | . | . | . | -8.3% | . | .
CN(C)c1cccc(C(=O)OCC(=O)N(C)c2ccccc2)c1 | 1.4% | 3.8% | 0.3% | -2.0% | . | -1.4%
CCc1ccc(NC(=O)CN2C(=O)CCSc3ccccc32)cc1 | . | . | . | -1.5% | 27.8% | .
O=C(COC(=O)COc1ccc(Cl)cc1Cl)NC1CCCCCC1 | 1.9% | 9.6% | 0.8% | -0.4% | . | 1.0%
O=C(c1cc2cc3ccc(Cl)cc3nc2o1)N1CCCCCC1 | 2.51µM* | ? | ? | 2.69µM* | . | 3.55µM*
Cc1cccn2c(=O)c(C(=O)NCCc3ccc(Cl)cc3)cnc12 | . | . | . | 13.5µM* | . | .
Cc1ccc(C)c(-c2csc(-c3cccnc3)n2)c1 | 8.1% | ? | -2.8% | ? | . | -0.3%
COc1ccc(C(=O)N/N=C\c2coc3ccccc3c2=O)cc1 | -3.4% | -0.4% | -6.7% | 4.78µM* | . | -5.1%
CCOc1ccccc1C1C(C(=O)N2CCCCC2)=C(C)Nc2nc3ccccc3n21 (stereo not given) | . | . | . | 4.8% | -2.4% | .
COc1ccc(-c2noc(Cc3cccs3)n2)cc1 | ? | ? | ? | 5.36µM* | 17.2% | 2.82µM*
COc1cc(/C=C2\SC(=S)N(Nc3ccccc3)C2=O)ccc1O | -3.5% | ? | ? | 5.36µM* | 4.0%[1.84 µM] | 20.0%
COc1ccc(C(=O)/C=C/c2ccc(OC)cc2OC)c(O)c1 | ? | 16.4% | ? | 3.01µM* | . | ?
O=C(Nc1nnc(-c2ccncc2)o1)c1ccccc1 | 9.3% | ? | 2.6% | ? | 20.8% | 11.2%
Cc1cccc(C)c1NC(=O)/C(C#N)=C/c1ccc(-c2ccc(C(=O)O)cc2)o1 | 0.631µM* | ? | ? | 12µM* | . | 2.51µM*
O=C(Cn1c(=O)n(-c2ccc(F)cc2)c(=O)c2sc3ccccc3c21)N1CCCC1 | . | . | . | 2.7% | -0.1% | .
NS(=O)(=O)c1ccc(NC(=O)/C=C/c2cn(-c3ccccc3)nc2-c2cccc(Cl)c2)cc1 | -5.4% | 8.2% | 16.3% | -4.0% | -12.5% | -9.1%
CN1CCN(c2ccc(NC(=S)NC(=O)/C=C/c3ccco3)cc2)CC1 | ? | ? | ? | 23.9µM* | . | ?
O=[N+]([O-])c1cccc(-c2nc(-c3ccncc3)no2)c1 | ? | 11.5% | ? | ? | 16.7% | ?
Cc1cccc(C)c1OCc1cc(C(=O)N2CCN(c3ccc(F)cc3)CC2)no1 | 0.631µM* | ? | ? | 3.38µM* | . | 1.12µM*
C[C@H]1C2=C3C(CC[C@H]4C(OCc5ccc(F)cc5C(F)(F)F)OC[C@](C)([C@@H]34)N(C(=O)OC(C)(C)C)C2)C2COC(=O)OCC21 (stereo not given in full) | . | . | . | . | -0.9% | .
COc1ccc(-c2cc(-c3ccccc3)c(C#N)c(=S)[nH]2)cc1 | -6.1% | 2.6% | -3.7% | -26.5% | -30.9% | -6.8%
COc1ccc(-c2nn(-c3ccccc3)cc2/C=C/C(=O)OCC(=O)Nc2ccccc2C#N)cc1 | -6.4% | 1.2% | ? | -3.4% | -0.7% | -23.9%
COc1cccc(NC(=O)Nc2cc(C)ccc2OC)c1 | 1.3% | -4.4% | 1.3% | ? | . | 7.4%
